Data as given in PubChem BioAssay (Tox21).
Inconclusive results are not listed. Calls of active or inactive are those of the source. Unless noted, the call rests on the fitted dose curve; in most records, active means well fitted curve in the direction sought with a large enough effect in the repeat runs; inconclusive means weak or mixed curves; inactive means no such curve, though single readings can be large; an effect the other way counts as inactive or inconclusive.

Key:
[1] = qHTS assay for small molecule agonists of the p53 signaling pathway (AID 651631; calls by dose curve; further: nearly all actives have a fitted effect of over 15% in size)
Method in brief: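 Agonist mode screen using a stably integrated beta-lactamase gene under p53 response elements in HCT-116 cells. Compound exposure lasts 16 h at 37 °C; fluorescence intensity is measured following 2 h FRET substrate loading.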

[2] = qHTS assay for small molecules that induce genotoxicity in human embryonic kidney cells expressing luciferase-tagged ATAD5 (AID 651632); further: nearly all actives have a fitted effect of over 15% in size
Method in brief: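 Luminescent reporter readout, HEK293T ATAD5-luc line: 16 hr drug exposure (37C, 5% CO2) followed by Amplite, 30 min RT.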

[3] = qHTS assay for small molecule agonists of the p53 signaling pathway - cell viability (AID 651633; calls by dose curve;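 further: p53RE-bla HCT reporter cells with a stable beta-lactamase p53 reporter; series mostly up to about 83 µM; nearly all actives have a fitted effect of over 30% in size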)
Method in brief: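 p53RE-bla cells, seeded at 4,000 per well and rested 5 h at 37 C/5% CO2, received compounds in DMSO for 16 h at 37 C. CellTiter-Glo was then added, and luminescence was read after 30 min at room temperature to gauge cytotoxicity.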

[4] = qHTS assay for small molecules that induce genotoxicity in human embryonic kidney cells expressing luciferase-tagged ATAD5 - cell viability (AID 651634; calls by dose curve; further: nearly all actives have a fitted effect of over 25% in size)
Method in brief: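 Viability read: CellTiter-Fluor fluorescence, 30 min at 37C. Cells: HEK293T, luciferase-tagged ATAD5. Exposure: 15.5 hr, 37C, 5% CO2, compound or DMSO vehicle.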

[5] = qHTS assay for small molecule disruptors of the mitochondrial membrane potential - cell viability (AID 720634; calls by dose curve;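 further: human HepG2 liver cancer cells; series mostly up to about 83 µM; nearly all actives have a fitted effect of over 20% in size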)
Method in brief: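 HepG2, 1 hr compound, 37 C. ATP luminescence via CellTiter-Glo, 30 min RT, same well as m-MPI.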

[6] = qHTS assay to test for compound auto fluorescence at 590 nm (red) in HepG2 cells (AID 720674)
Method in brief: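 Rose Bengal sodium served as the red fluorophore standard. HepG2 monolayers (overnight attachment, MEM with 10% FBS) were exposed to test compounds for 1 hr at 37 C and read at Ex 540/Em 590 nm.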

[7] = qHTS assay to test for compound auto fluorescence at 535 nm (green) in HepG2 cells (AID 720675)
[8] = qHTS assay to test for compound auto fluorescence at 460 nm (blue) in HEK293 cells (AID 720678)
Method in brief: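 HEK293, 2,000 cells/well, 10% dialyzed FBS; attach 4-5 hr 37C; pin compound or DMSO; o/n 37C/5% CO2; fluorescence 405/460 nm; triamterene-equivalent units.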

[9] = qHTS assay to test for compound auto fluorescence at 535 nm (green) in HEK293 cells (AID 720680)
[10] = qHTS assay to test for compound auto fluorescence at 535 nm (green) in HEK293 cell free culture (AID 720682)
Method in brief: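 No cells present: wells hold DMEM supplemented with 10% FBS, into which compound or vehicle is pinned. Green emission is then recorded (485 nm excitation, 535 nm emission) and scaled to fluorescein.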

[11] = qHTS assay to test for compound auto fluorescence at 590 nm (red) in HEK293 cell free culture (AID 720683)
Method in brief: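 Tox21 10K library compounds were pinned into cell-free DMEM with 10% FBS and fluorescence was read at excitation 540 nm. Activity is expressed as Rose Bengal sodium equivalency.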

[12] = qHTS assay to test for compound auto fluorescence at 590 nm (red) in HepG2 cell free culture (AID 720684)
Method in brief: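 Red fluorescence (540 nm excitation, 590 nm emission) was measured after compound transfer into cell-free MEM supplemented with 10% FBS. Values are equivalencies against Rose Bengal sodium.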

[13] = qHTS assay to test for compound auto fluorescence at 460 nm (blue) in HepG2 cell free culture (AID 720685)
Method in brief: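 Compound (23 nL) or DMSO pinned into cell-free MEM with 10% FBS; blue fluorescence read at 405/460 nm excitation/emission, expressed as auto-fluorescence equivalency to triamterene.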

[14] = qHTS assay to test for compound auto fluorescence at 535 nm (green) in HepG2 cell free culture (AID 720686)
[15] = qHTS assay to test for compound auto fluorescence at 460 nm (blue) in HepG2 cells (AID 720687)
Method in brief: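 Cells (2,000/well in MEM with 10% FBS) attached overnight at 37 C, then were exposed to compound or DMSO for 1 hr at 37 C, 5% CO2. Fluorescence read at Ex/Em 405/460 nm, expressed as triamterene-equivalent signal.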

[16] = qHTS assay to identify small molecule antagonists of the glucocorticoid receptor (GR) signaling pathway - cell viability counter screen (AID 720693); further: nearly all actives have a fitted effect of over 55% in size
[17] = qHTS assay for identifying genotoxic compounds that show differential cytotoxicity against isogenic chicken DT40 cell lines with known DNA damage response pathways - wild type cell line (AID 743012); further: nearly all actives have a fitted effect of over 60% in size; further: potency means the concentration at half of the fitted maximal effect
Method in brief: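 First, wild type DT40 cells were plated at 300 per well and equilibrated about 0.5 h at 37 C/5% CO2. Next, compounds in DMSO were added and exposure lasted 40 h. Finally, CellTiter-Glo was added for 30 min at room temperature and luminescence recorded.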

[18] = qHTS assay for identifying genotoxic compounds that show differential cytotoxicity against isogenic chicken DT40 cell lines with known DNA damage response pathways - Rev3 mutant cell line (AID 743014); further: potency means the concentration at half of the fitted maximal effect; nearly all actives have a fitted effect of over 55% in size
[19] = qHTS assay for identifying genotoxic compounds that show differential cytotoxicity against isogenic chicken DT40 cell lines with known DNA damage response pathways - Rad54/Ku70 mutant cell line (AID 743015); further: nearly all actives have a fitted effect of over 60% in size; further: potency means the concentration at half of the fitted maximal effect
[20] = qHTS assay to identify small molecule antagonists of the androgen receptor (AR) signaling pathway - cell viability counter screen (AID 743033; further: nearly all actives have a fitted effect of over 45% in size)
[21] = qHTS assay to identify small molecule antagonists of the thyroid receptor (TR) signaling pathway - cell viability counter screen (AID 743064); further: nearly all actives have a fitted effect of over 50% in size; further: potency means the concentration at half of the fitted maximal effect
Method in brief: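 Rat GH3 pituitary tumor cells stably expressing two TR response elements driving luciferase were plated, rested 4 h, then dosed with library compounds and T3 (1 nM final). After 23.5 h at 37 °C, CellTiter-Fluor was added for 30 min and fluorescence recorded.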

[22] = qHTS assay to identify small molecule antagonists of the thyroid receptor (TR) signaling pathway (AID 743065); further: nearly all actives have a fitted effect of over 55% in size; further: potency means the concentration at half of the fitted maximal effect
Method in brief: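 GH3.TRE-Luc rat pituitary cells carrying two TR response elements driving luciferase were plated for 4 h, given compound plus 1 nM T3 (final), and incubated 23.5 h at 37 C. ONE-Glo luminescence measured reporter inhibition; CellTiter-Fluor fluorescence tracked cytotoxicity.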

[23] = biological target: Estrogen receptor (Homo sapiens) (UniProt P03372); experiment: qHTS assay to identify small molecule antagonists of the estrogen receptor alpha (ER-alpha) signaling pathway (AID 743069; active means well fitted curve in the direction sought with a large enough effect in the signal ratio in the repeat runs, not every such curve was filed as active; the % refers to the signal ratio)
Method in brief: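 HEK293 cells stably carrying an ER-alpha-UAS-bla beta-lactamase reporter were pre-cultured overnight in 2% charcoal-stripped FBS medium. Test compounds in DMSO were added together with 17beta-estradiol for 18 hr at 37C. Read-out was fluorescence after 2 hr with LiveBLAzer B/G FRET substrate at room temperature.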

[24] = qHTS assay to identify small molecule antagonists of the estrogen receptor alpha (ER-alpha) signaling pathway - cell viability counter screen (AID 743074; calls by dose curve; further: nearly all actives have a fitted effect of over 45% in size)
[25] = biological target: Estrogen receptor (Homo sapiens) (UniProt P03372); experiment: qHTS assay to identify small molecule agonists of the estrogen receptor alpha (ER-alpha) signaling pathway (AID 743075; calls by dose curve)
[26] = biological target: Estrogen receptor (Homo sapiens) (UniProt P03372); experiment: qHTS assay to identify small molecule agonists of the estrogen receptor alpha (ER-alpha) signaling pathway using the BG1 cell line (AID 743079); further: nearly all actives have a fitted effect of over 20% in size; further: potency means the concentration at half of the fitted maximal effect
[27] = qHTS assay to identify small molecule antagonists of the estrogen receptor alpha (ER-alpha) signaling pathway using the BG1 cell line (AID 743080; calls by dose curve;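 further: BG1 cells stimulated with 17beta-estradiol alongside compound; series mostly up to about 70 µM; nearly all actives have a fitted effect of over 25% in size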)
Method in brief: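 BG1Luc4E2, endogenous ER-alpha, 4xERE-luc; 5 d charcoal-stripped FBS, phenol red free; 24 h plating; cpd + 17beta-estradiol 21.5 h, 37 C/5% CO2; CellTiter-Fluor viability 30 min, then ONE-Glo luciferase 30 min RT.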

[28] = biological target: Aromatase (Homo sapiens) (UniProt P11511); experiment: qHTS assay to identify aromatase inhibitors (AID 743083); further: series mostly up to about 70 µM; nearly all actives have a fitted effect of over 55% in size
[29] = qHTS assay to identify aromatase inhibitors - cell viability counter screen (AID 743084)
[30] = qHTS assay for small molecule disruptors of the mitochondrial membrane potential (AID 720635)
Method in brief: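 HepG2 cells (2,000/well) attached overnight at 37C, then took compound for 1 hr at 37C, 5% CO2. Mito-MPS dye was added for 30 min; fluorescence was read at 490/535 nm (monomers) and 540/590 nm (aggregates).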

[31] = qHTS assay to test for compound auto fluorescence at 460 nm (blue) in HEK293 cell free culture (AID 720681)
Method in brief: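 Test compounds were pinned into cell-free culture medium (DMEM with 10% FBS) and fluorescence was read directly at Ex/Em 405/460 nm. Signals were expressed as fluorescence equivalents of triamterene, with DMSO vehicle as control.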

[32] = biological target: Glucocorticoid receptor (Homo sapiens) (UniProt P04150); experiment: qHTS assay to identify small molecule agonists of the glucocorticoid receptor (GR) signaling pathway (AID 720691; active means well fitted activation curve with a large enough effect in the signal ratio in the repeat runs, not every such curve was filed as active; the % refers to the signal ratio)
Method in brief: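 qHTS in GR-bla HeLa cells: 4 h settling at 37 C/5% CO2, 18 h compound incubation at 37 C, 2 h LiveBLAzer B/G FRET substrate at room temperature, fluorescence intensity measured.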

[33] = biological target: Glucocorticoid receptor (Homo sapiens) (UniProt P04150); experiment: qHTS assay to identify small molecule antagonists of the glucocorticoid receptor (GR) signaling pathway (AID 720692; active means well fitted inhibition curve with a large enough effect in the signal ratio in the repeat runs, not every such curve was filed as active; the % refers to the signal ratio)
Method in brief: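 Inhibition of glucocorticoid signalling is measured in HeLa cells with a GRE-controlled beta-lactamase reporter; cells are co-treated with compound and 5 nM dexamethasone (final) for 18 h before FRET substrate readout.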

[34] = qHTS assay to identify small molecule antagonists of the androgen receptor (AR) signaling pathway using the MDA cell line - cell viability counter screen (AID 743041; further: nearly all actives have a fitted effect of over 45% in size)
Method in brief: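 MDA-kb2 AR-luc human breast carcinoma cells (MMTV-luciferase, AR/GR responsive) were treated with compounds plus R1881 agonist for 16 h at 37 °C. Viability was read as CellTiter-Fluor fluorescence in the same wells as the reporter assay.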

[35] = tested on: thyroid hormone receptor (rat, GH3 cells); experiment: qHTS assay to identify small molecule agonists of the thyroid receptor (TR) signaling pathway (AID 743066; calls by dose curve)
[36] = qHTS assay to identify small molecule antagonists of the estrogen receptor alpha (ER-alpha) signaling pathway using the BG1 cell line - cell viability counter screen (AID 743081);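 further: compound given together with 17beta-estradiol as the ER stimulus; series mostly up to about 70 µM; nearly all actives have a fitted effect of over 45% in size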
[37] = biological target: Aryl hydrocarbon receptor (Homo sapiens) (UniProt P35869); experiment: qHTS assay to identify small molecule that activate the aryl hydrocarbon receptor (AhR) signaling pathway (AID 743085);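 further: HG2L7.5c1 human HepG2 liver cells with stably integrated DRE-driven firefly reporter; series mostly up to about 70 µM; nearly all actives have a fitted effect of over 15% in size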
Method in brief: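 Compounds were tested in HepG2 hepatocellular carcinoma cells harbouring a stably integrated luciferase gene under control of 20 DREs. Increased reporter signal after 24 h treatment at 37C was taken as AhR activation.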

[38] = qHTS assay to identify small molecule that activate the aryl hydrocarbon receptor (AhR) signaling pathway - cell viability counter screen (AID 743086)
Method in brief: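 HepG2-AhR-luc (HG2L7.5c1) cells, 4000/well, were preincubated 5 h at 37C, exposed to compound in qHTS format for 24 hr at 37C, then given CellTiter-Fluor for 30 min; viability was read as fluorescence in the reporter wells.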

[39] = biological target: Peroxisome proliferator-activated receptor gamma (Homo sapiens) (UniProt P37231); experiment: qHTS assay to identify small molecule agonists of the peroxisome proliferator-activated receptor gamma (PPARg) signaling pathway (AID 743094; active means well fitted activation curve with a large enough effect in the signal ratio in the repeat runs, not every such curve was filed as active; the % refers to the signal ratio)
Method in brief: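 Compounds dissolved in DMSO were added to PPARg UAS-bla HEK293H cells for 17 h at 37C, and reporter expression was quantified by fluorescence intensity after 1 h with LiveBLAzer B/G FRET substrate.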

[40] = biological target: Acetylcholinesterase (Homo sapiens) (UniProt P22303); experiment: Acetylcholinesterase (AChE) small molecule antagonists: enzyme-based qHTS assay (AID 1347397; calls by dose curve; further: nearly all actives have a fitted effect of over 55% in size); conditions: Potency: AChE enzyme activity inhibition; outcome: AChE enzyme activity inhibition
Method in brief: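 Recombinant human AChE, dispensed at 50 mU/mL, was preincubated with Tox21 10K compounds or DMSO vehicle for 30 min at room temperature. DTNB plus acetylthiocholine was then added, and thiocholine was measured colorimetrically after a further 10 min.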

[41] = biological target: Acetylcholinesterase (Homo sapiens) (UniProt P22303); experiment: Acetylcholinesterase (AChE) small molecule antagonists: fluorescence cell-based qHTS assay (AID 1347398; calls by dose curve; further: nearly all actives have a fitted effect of over 50% in size); conditions: Potency: AChE activity; outcome: AChE activity
Method in brief: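 Human SH-SY5Y cells were plated overnight at 37 C, exposed to compound for 30 min at 37 C, 5% CO2, then given acetylthiocholine plus Thiolite Green for 40 min at room temperature; thiocholine fluorescence (Ex/Em 490/520 nm) reports endogenous AChE activity.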

[42] = biological target: Acetylcholinesterase (Homo sapiens) (UniProt P22303); experiment: Acetylcholinesterase (AChE) small molecule antagonists: enzyme-based qHTS assay with human liver microsomes (AID 1347399; calls by dose curve; further: nearly all actives have a fitted effect of over 60% in size); conditions: Potency: qHTS inhibition; outcome: qHTS inhibition
Method in brief: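 Recombinant human AChE (50 mU/mL in the enzyme mix) and human liver microsomes (0.25 mg/mL final) were preincubated with compound and NADPH (0.25 mg/mL final) for 30 min at 37 C. Acetylthiocholine/DTNB was then added; thiocholine was read colorimetrically after 10 min at room temperature.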

Measured: Potency

Estrogen receptor (Homo sapiens), sequence (P03372 whole entry, looked up): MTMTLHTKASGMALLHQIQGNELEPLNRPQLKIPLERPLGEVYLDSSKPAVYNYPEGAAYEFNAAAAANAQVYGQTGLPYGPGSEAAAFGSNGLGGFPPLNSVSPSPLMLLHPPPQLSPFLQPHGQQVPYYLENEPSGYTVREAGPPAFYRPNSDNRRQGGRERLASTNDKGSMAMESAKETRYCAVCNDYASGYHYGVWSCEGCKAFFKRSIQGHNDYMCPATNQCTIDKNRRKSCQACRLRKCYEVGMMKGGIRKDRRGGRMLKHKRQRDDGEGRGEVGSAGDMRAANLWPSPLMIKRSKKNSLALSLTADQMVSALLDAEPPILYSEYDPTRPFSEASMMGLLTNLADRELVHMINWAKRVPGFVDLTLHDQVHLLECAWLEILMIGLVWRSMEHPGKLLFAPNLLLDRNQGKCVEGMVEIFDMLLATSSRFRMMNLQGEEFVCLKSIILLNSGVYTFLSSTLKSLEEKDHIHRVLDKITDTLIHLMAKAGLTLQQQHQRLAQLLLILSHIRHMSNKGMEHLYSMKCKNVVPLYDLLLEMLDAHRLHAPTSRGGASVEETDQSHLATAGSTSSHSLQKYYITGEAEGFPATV
Acetylcholinesterase (Homo sapiens), sequence (P22303 whole entry, looked up): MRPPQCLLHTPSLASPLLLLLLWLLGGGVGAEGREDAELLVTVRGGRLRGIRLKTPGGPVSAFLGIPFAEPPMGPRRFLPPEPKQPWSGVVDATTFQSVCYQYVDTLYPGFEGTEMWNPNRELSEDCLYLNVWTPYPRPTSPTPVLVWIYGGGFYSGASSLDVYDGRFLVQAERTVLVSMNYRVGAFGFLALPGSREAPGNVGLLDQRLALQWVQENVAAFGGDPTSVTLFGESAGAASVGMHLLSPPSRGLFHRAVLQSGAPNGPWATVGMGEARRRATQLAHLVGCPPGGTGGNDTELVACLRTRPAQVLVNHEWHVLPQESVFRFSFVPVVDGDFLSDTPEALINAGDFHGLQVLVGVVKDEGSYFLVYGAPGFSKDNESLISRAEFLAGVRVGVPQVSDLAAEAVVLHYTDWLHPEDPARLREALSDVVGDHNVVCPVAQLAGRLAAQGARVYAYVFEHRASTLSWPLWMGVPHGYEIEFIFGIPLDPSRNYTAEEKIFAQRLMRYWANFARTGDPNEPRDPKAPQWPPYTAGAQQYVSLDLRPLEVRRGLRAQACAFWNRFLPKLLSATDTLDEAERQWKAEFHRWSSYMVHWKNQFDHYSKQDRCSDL
Aromatase (Homo sapiens), sequence (P11511 whole entry, looked up): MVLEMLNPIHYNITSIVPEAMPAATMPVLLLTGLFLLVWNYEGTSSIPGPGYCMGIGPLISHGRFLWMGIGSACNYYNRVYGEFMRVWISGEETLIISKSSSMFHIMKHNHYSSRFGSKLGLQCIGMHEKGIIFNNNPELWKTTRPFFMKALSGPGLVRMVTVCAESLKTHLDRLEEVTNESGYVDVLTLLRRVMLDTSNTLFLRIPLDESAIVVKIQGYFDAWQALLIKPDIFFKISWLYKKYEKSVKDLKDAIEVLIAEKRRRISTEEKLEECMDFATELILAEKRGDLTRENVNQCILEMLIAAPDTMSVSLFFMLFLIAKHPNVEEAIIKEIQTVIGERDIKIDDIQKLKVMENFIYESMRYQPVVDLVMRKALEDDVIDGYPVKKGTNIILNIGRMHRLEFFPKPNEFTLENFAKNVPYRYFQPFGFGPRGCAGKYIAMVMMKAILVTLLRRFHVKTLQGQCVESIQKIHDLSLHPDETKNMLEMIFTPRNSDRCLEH
Glucocorticoid receptor (Homo sapiens), sequence (P04150 whole entry, looked up): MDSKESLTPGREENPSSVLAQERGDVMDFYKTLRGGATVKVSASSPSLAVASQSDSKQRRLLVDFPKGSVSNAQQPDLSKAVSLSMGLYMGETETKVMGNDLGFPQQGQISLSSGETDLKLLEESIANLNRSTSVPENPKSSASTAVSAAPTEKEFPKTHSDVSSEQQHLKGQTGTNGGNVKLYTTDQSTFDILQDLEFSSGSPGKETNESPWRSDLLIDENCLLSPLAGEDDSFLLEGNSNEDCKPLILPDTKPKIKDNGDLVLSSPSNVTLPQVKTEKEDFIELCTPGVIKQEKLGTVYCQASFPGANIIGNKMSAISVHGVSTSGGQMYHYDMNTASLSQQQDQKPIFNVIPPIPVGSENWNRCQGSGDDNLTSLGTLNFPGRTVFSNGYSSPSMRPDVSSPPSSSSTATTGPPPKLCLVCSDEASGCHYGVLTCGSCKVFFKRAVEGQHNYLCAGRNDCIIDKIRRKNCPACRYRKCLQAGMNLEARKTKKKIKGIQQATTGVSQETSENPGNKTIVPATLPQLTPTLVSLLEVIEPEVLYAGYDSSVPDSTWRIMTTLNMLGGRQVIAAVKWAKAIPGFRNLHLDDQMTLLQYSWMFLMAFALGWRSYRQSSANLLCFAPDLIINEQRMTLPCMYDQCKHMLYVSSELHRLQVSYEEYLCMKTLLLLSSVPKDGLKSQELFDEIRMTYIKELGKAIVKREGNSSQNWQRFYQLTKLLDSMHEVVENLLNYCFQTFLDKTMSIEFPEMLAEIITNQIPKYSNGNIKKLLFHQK
Peroxisome proliferator-activated receptor gamma (Homo sapiens), sequence (P37231 whole entry, looked up): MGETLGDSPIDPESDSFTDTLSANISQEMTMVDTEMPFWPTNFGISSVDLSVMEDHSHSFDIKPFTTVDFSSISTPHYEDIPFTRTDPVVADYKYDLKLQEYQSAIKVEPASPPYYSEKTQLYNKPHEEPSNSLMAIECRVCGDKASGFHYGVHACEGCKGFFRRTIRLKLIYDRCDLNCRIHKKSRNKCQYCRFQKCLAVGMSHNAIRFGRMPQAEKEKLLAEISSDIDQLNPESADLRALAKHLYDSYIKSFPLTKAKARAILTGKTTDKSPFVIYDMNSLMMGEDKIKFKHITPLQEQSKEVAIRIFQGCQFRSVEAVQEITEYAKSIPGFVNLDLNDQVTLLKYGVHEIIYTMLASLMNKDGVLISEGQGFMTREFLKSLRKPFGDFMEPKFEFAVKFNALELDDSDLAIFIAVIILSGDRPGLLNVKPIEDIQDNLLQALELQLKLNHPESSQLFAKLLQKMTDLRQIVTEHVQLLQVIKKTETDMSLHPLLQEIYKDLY
Aryl hydrocarbon receptor (Homo sapiens), sequence (P35869 whole entry, looked up): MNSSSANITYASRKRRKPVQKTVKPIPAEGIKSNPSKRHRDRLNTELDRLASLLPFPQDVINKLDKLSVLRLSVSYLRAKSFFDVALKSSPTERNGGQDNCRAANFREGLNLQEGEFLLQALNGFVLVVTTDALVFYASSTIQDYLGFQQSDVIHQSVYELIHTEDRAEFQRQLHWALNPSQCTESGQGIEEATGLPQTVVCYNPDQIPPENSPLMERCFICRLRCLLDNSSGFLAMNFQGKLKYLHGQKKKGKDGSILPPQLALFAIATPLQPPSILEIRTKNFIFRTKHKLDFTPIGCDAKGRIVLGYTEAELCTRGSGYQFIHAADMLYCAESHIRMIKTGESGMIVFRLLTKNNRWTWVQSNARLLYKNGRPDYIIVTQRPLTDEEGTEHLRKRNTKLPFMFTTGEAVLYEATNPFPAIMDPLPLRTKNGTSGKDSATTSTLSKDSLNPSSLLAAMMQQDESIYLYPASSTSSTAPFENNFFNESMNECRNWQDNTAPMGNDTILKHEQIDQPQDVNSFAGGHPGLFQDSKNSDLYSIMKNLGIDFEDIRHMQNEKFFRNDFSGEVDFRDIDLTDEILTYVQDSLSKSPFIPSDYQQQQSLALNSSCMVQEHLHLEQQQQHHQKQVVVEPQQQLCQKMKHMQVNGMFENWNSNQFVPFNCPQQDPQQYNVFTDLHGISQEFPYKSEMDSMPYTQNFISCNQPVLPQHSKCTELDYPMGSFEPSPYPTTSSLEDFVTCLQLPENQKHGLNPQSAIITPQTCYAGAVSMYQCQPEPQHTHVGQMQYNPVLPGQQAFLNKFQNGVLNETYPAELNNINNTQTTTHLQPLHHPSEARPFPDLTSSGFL

CC(C)[C@H]1C(=O)N2CCC[C@H]2[C@]2(O)O[C@](NC(=O)[C@@H]3C[C@@H]4c5cccc6[nH]cc(c56)C[C@H]4N(C)C3)(C(C)C)C(=O)N12
active: [17] 29.8 µM | [18] 29.8 µM | [19] 26.6 µM | [21] 29.8 µM | [22] 29.8 µM | [26] 11.9 µM
not listed: [30] | [31] | [32] | [33] | [34] | [35] | [36] | [37] | [38] | [39] | [40] | [41] | [42]
inactive: all other assays above

O=P1(N(CCCl)CCCl)NC(OO)CCO1 (stereo unspecified)
active: [18] 13.3 µM
not listed: [1] | [16] | [40] | [41] | [42]
inactive: all other assays above

CCCCCCCCC/C=C/CC1CC(=O)OC1=O (stereo unspecified)
inactive: [40] | [41] | [42]

CCCCOCCOCCOCCCC
inactive: [40] | [41] | [42]

Cc1ccc(N(C)C)cc1
inactive: [40] | [41] | [42]

NC(=O)N[C@@H](CCC(=O)O)C(=O)O
inactive: [40] | [41] | [42]

CCCC(=O)OCC(COC(=O)CCC)OC(=O)CCC
inactive: [40] | [41] | [42]
